Data from PMC8384837, “Expanding the binding specificity for RNA recognition by a PUF domain”.

How the values were obtained:
Assay in all cases: yeast three-hybrid, YBZ-1, SC-Leu-His + 0.5 mM 3-AT, 4 days
Conditions in all cases: tags: N-Gal4 AD-HA kept; label: inside an RPR1-promoter hybrid RNA with tandem MS2 sites; ssRNA
[1] = target: PUM1 PUF domain R2-AWS (Homo sapiens, UniProt Q14671 828-1176, N899A;Y900W;Q903S)
In short: (§1)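 Repeat regions from input (SC-Leu) and selection (SC-Leu-His + 0.5 mM 3-AT) plates were PCR-amplified and Illumina-sequenced after four days of growth. The cells were strain YBZ-1 with a LexA–MS2 coat fusion and a HIS3 reporter, co-expressing Pumilio-1 PUF domain libraries and matching RNA elements from a centromeric plasmid. The interaction score is the log change in variant frequency from input to selection, taken in log2 with a pseudocount of 1 for absent variants.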

[2] = target: T1, PUM1 PUF domain R6-VFL (Homo sapiens, UniProt Q14671 828-1176, N1043V;Y1044F;Q1047L)
T1 sequence: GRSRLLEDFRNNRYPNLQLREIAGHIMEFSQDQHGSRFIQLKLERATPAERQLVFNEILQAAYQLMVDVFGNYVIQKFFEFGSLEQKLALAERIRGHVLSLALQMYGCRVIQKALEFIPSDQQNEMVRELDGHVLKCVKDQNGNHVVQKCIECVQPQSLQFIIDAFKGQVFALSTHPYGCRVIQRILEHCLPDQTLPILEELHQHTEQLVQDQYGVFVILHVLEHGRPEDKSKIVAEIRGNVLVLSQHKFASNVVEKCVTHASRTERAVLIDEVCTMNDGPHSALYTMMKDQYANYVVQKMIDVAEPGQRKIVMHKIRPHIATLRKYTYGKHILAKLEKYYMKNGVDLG
In short: as §1

[3] = target: PUM1 PUF domain R8-IYW (Homo sapiens, UniProt Q14671 828-1176, N1122I;Q1126W)
In short: as §1

Q: Which binding signal [1] does the source give for “GGCUAGAACUAGUGGAUCCCCCGGCGCCCGGCGGCUCGAGCCCGGGUAAGUGUAAAAAGUCUGCAUGCCGCCGGGCGCCAUGCCUGCAGGUCGACUCUAGAAAACAUG” here?
A: 4.37 log2 enrichment (interaction score)

Q: Which binding signal [2] does the source give for “GGCUAGAACUAGUGGAUCCCCCGGCGCCCGGCGGCUCGAGCCCGGGUAAGUGAAAAUAGUCUGCAUGCCGCCGGGCGCCAUGCCUGCAGGUCGACUCUAGAAAACAUG” here?
A: 7.04 log2 enrichment (interaction score)

Q: With “GGCUAGAACUAGUGGAUCCCCCGGCGCCCGGCGGCUCGAGCCCGGGUAAGCGUAAAUAGUCUGCAUGCCGCCGGGCGCCAUGCCUGCAGGUCGACUCUAGAAAACAUG” as the sequence, how does the binding signal [3] read?
A: 2.87 log2 enrichment (interaction score)
